Data on nine compounds can be found in publication PMC5540273 (PLoS ONE, 2017).

Test systems include ZAK; ZAP70; p38-delta.
Common to all, as to settings: concentration: 1 μM, replicates: in singlicate; n = 1
In the next assay the test system is T1, YANK2.
T1 construct: gene STK32B

The subject of a further assay is T2, YANK3.
T2 construct: gene STK32C

In the next assay the test system is T3, YES.
T3 construct: gene YES1

A further assay has as its system T4, YSK1.
T4 construct: gene STK25

A further assay deals with T5, YSK4.
T5 construct: gene MAP3K19

Another assay concerns T6, p38-beta.
T6 construct: gene MAPK11

The test system of the next assay is T7, p38-gamma.
T7 construct: gene MAPK12

A further assay has as its system T8, p38-alpha.
T8 construct: gene MAPK14
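Further: KINOMEscan kinase panel screen.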

As to `CNC(=O)c1ccc(C)c(-n2c(C)cc(OCc3ccc(F)cc3F)c(Br)c2=O)c1`, the “%Inh” value with YANK2, in the assay with YANK3, in the assay with YES, in the assay on YSK1, in the assay with YSK4 and in the assay on ZAK was 0% throughout. For the same compound, the “%Inh” value stood at 0% with ZAP70, 94.5% in the assay with p38-beta, 0% in the assay with p38-delta and 0% with p38-gamma.

On to `COC(=O)c1cccc(NC(=O)NC2CCN(c3ccnc(Nc4ccc(F)cc4)n3)C2)c1` (centres unmarked) [GSK1379725], for which the “%Inh” value amounted to 0% in the assay on YANK2; 0% in the assay on YANK3; 8% in the assay with YES; 0% in the assay on YSK1; 8% with YSK4; 2% in the assay with ZAK. The “%Inh” value in the assay on ZAP70 worked out at 0%; with p38-alpha, 0%; in the assay with p38-beta, 0%; with p38-delta, 51%; in the assay on p38-gamma it was 0%.

Regarding `COc1nccc(-c2c(-c3ccc(F)cc3)ncn2CCCN2CCOCC2)n1` [SB-282852], the “%Inh” value amounted to 0% in the assay on YANK2; 0% with YANK3; 0% in the assay on YES; 0% in the assay with YSK1; 0% in the assay with YSK4; 11% in the assay on ZAK. Further, the “%Inh” value in the assay on ZAP70 was determined as 31%; in the assay on p38-alpha, 81%; with p38-beta, 62%; in the assay on p38-delta, 0%; in the assay on p38-gamma, 46%.

On to `O=C(Nc1n[nH]c2nc(-c3ccco3)c(Br)cc12)C1CCN(Cc2ccccc2)C1.O=C(O)[C@H](O)[C@@H](O)C(=O)O` (centres unmarked) [SB-742034], for which the “%Inh” value amounted to 9% in the assay with YANK2; 0% with YANK3; 12% with YES; 0% with YSK1; 56% with YSK4; 0% with ZAK. Also, the “%Inh” value in the assay with ZAP70 was found to be 35%; in the assay on p38-alpha, 13%; with p38-beta, 15%; with p38-delta, 7%; in the assay with p38-gamma, 20%.

`CNCc1ccc2nc(NC(=O)c3ccc(C(C)(C)C)cc3)cn2c1`: the “%Inh” value amounted to 22% in the assay with YANK2; 3% in the assay on YANK3; 0% with YES; 7% in the assay on YSK1; 30% in the assay on YSK4; 3% in the assay on ZAK. For the same compound, the “%Inh” value in the assay on ZAP70 is 15%; in the assay on p38-alpha, 83%; with p38-beta it was 0%; with p38-delta, 0%; in the assay on p38-gamma, 26%.

On to `COc1cc2ncnc(Nc3cccc(Br)c3)c2cc1OC.Cl` [GI230329], for which the “%Inh” value is given as 0% in the assay with YANK2; 13% in the assay on YANK3; 3% in the assay with YES; 4% in the assay on YSK1; 63% in the assay on YSK4; 12% with ZAK. Moreover, the “%Inh” value in the assay on ZAP70 was 0%; in the assay with p38-alpha it was 47%; with p38-beta it was 0%; in the assay on p38-delta it was 46%; in the assay on p38-gamma it was 66%.

As to `Cc1nccc(-c2c(-c3ccc(F)cc3)ncn2CCCN2CCOCC2)n1.Cl` [SB-282975], the “%Inh” value was found to be 0% in the assay with YANK2; 5% in the assay with YANK3; 18% in the assay on YES; 0% in the assay with YSK1; 22% in the assay with YSK4; 28% with ZAK. For the same compound, the “%Inh” value in the assay on ZAP70 turned out to be 25%; with p38-alpha, 61%; in the assay on p38-beta, 26%; in the assay with p38-delta it was 0%; with p38-gamma, 26%.

On to `COc1cccc(CNC(=O)NC2CCN(c3ccnc(Nc4ccc(F)cc4)n3)C2)c1` (centres unmarked) [GSK1379723], for which the “%Inh” value with YANK2 was found to be 0%; in the assay with YANK3, 14%; in the assay with YES it was 8%; in the assay with YSK1, 0%; in the assay with YSK4, 28%; in the assay on ZAK it was 100%. The “%Inh” value with ZAP70 is listed as 0%; with p38-alpha, 0%; in the assay with p38-beta, 0%; in the assay with p38-delta, 43%; in the assay on p38-gamma, 0%.

Take `CCc1ccc(-c2ccc3c(c2)-c2n[nH]cc2S(=O)(=O)N3C)cc1`: the “%Inh” value with YANK2 is 0%; in the assay with YANK3, 0%; in the assay on YES, 0%; in the assay on YSK1 it was 0%; in the assay on YSK4, 0%; in the assay on ZAK it was 5%. In addition, the “%Inh” value in the assay with ZAP70 is 3%; with p38-alpha it was 0%; with p38-beta, 0%; with p38-delta, 0%; in the assay on p38-gamma it was 0%.
